Source: PubChem BioAssay (NCI)
About 79,000 compounds went through this panel and 15% of them were active in at least one assay; those are over-represented in the sample as a whole. No stated cut-off is given here; in the data, active means growth inhibition above about 70%; inactive means the rest.

What was measured:
[1] = NCI Yeast Anticancer Drug Screen. Data for the rad50 strain (AID 155);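 further: 0% = growth of vehicle-only cultures of the same strain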; details: S. cerevisiae rad50 strain growth inhibition; at 50.0 µM; stronger effect = higher value
Outline: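 Inhibition values express reduced yeast growth in compound-treated cultures relative to vehicle-treated controls.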

[2] = NCI Yeast Anticancer Drug Screen. Data for the mec2-1 strain (AID 157); details: S. cerevisiae mec2-1 strain, at 50.0 µM, stronger effect = higher value
Outline: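 Test agents were screened against the mec2-1 yeast strain, with defined DNA repair or cell cycle alteration. Growth was scored as inhibition against vehicle-only controls.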

[3] = NCI Yeast Anticancer Drug Screen. Data for the sgs1 mgt1 strain (AID 161);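 further: 0% = growth of cultures given vehicle only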; details: S. cerevisiae sgs1 mgt1 strain, at 50.0 µM, stronger effect = higher value
Outline: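 Read-out: growth inhibition vs vehicle controls. Cells: mutant yeast strain deficient in DNA damage repair.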

[4] = NCI Yeast Anticancer Drug Screen. Data for the cln2 rad14 strain (AID 165);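 further: 0% = growth equal to vehicle treated cultures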; details: S. cerevisiae cln2 rad14 strain, at 50.0 µM, stronger effect = higher value
Outline: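 Growth of compound-exposed yeast (cln2 rad14 genotype) measured and expressed as inhibition relative to vehicle.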

[5] = NCI Yeast Anticancer Drug Screen. Data for the bub3 strain (AID 167); details: S. cerevisiae bub3 mutant strain, at 50.0 µM, stronger effect = higher value
Outline: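 Steps: expose the mutant yeast strain to compound; grow alongside vehicle-treated cultures; measure growth; express inhibition against the vehicle cultures.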

[6] = NCI Yeast Anticancer Drug Screen. Data for the mlh1 rad18 strain (AID 175); details: S. cerevisiae mlh1 rad18 strain growth inhibition; at 50.0 µM; stronger effect = higher value
Outline: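 In this whole-cell yeast screen, a strain with altered DNA damage repair is challenged with compound, and its growth is measured against matched vehicle-treated controls.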

Measured: growth inhibition

CC(=O)NC(=O)C(C(C)=O)c1ccccc1 (stereo not given)
inactive: [1] -5.8% | [2] -0.25% | [3] -7.35% | [4] 12.8% | [5] -7.75% | [6] -10.9%

CC1=C(c2ccccc2)CON(c2ccccc2)C1
inactive: [1] -9.3% | [2] -15.1% | [3] -9.2% | [4] -5.4% | [5] 14.8% | [6] -9.2%

CCN(CC)c1c(C)nnn1C1OC(COC(C)=O)C(OC(C)=O)C(OC(C)=O)C1OC(C)=O (stereo not given)
inactive: [1] -0.8% | [2] -10.9% | [3] -19.9% | [4] 3.15% | [5] 11.8% | [6] -12%

CCCCCCCC[C@]1(O)C[C@H]2[C@@H]3CCc4cc(OC)ccc4[C@H]3CC[C@]2(C)[C@H]1O
inactive: [1] -3.45% | [2] -10.7% | [3] -1.15% | [4] 7.1% | [5] -11.2% | [6] 0.5%

O=NN(CCCl)C(=O)NC1CCC(CC2CCC(NC(=O)N(CCCl)N=O)CC2)CC1 (stereo not given)
inactive: [1] 24.9% | [2] 5.6% | [3] 8.05% | [4] 29.5% | [5] -6.45% | [6] 10.6%

CCCCCCCCCCCCCCCCCCOCCCCCC
inactive: [1] -8.65% | [2] -30.1% | [3] -19.8% | [4] 4.2% | [5] -10.3% | [6] -7.55%

COC(=O)Cc1[nH]c(C(=O)OC)c(C)c1C(=O)OC
inactive: [1] -6.7% | [2] -7.45% | [3] -3.15% | [4] -21.1% | [5] -6.95% | [6] -2.2%

CCOP(=O)(OCC)C(C)(CC)NC1=NC(C(F)(F)F)(C(F)(F)F)NC(=O)N1 (stereo not given)
inactive: [1] -2.2% | [2] -10.2% | [3] -3.3% | [4] 1% | [5] -0.5% | [6] -0.15%

O/N=C1/CCSc2ccccc21
inactive: [1] 21% | [2] -8.9% | [3] 17.1% | [4] 16.2% | [5] 28.4% | [6] 8.25%

COc1cccc(C(=O)c2ccncc2)c1OC
inactive: [1] -10.2% | [2] -4.65% | [3] -5.6% | [4] 4.4% | [5] 1.1% | [6] -4.85%

O=C(O)/C=C\C(=O)Nc1ccc(S(=O)(=O)Nc2nccs2)cc1
inactive: [1] -0.8% | [2] -3.45% | [3] -15.2% | [4] 2.6% | [5] 1.6% | [6] -10.1%

CC1(c2ccc3cccc(F)c3c2)OC(=O)c2ccccc21 (stereo not given)
inactive: [1] 2% | [2] 1.65% | [3] -2.95% | [4] -68.8% | [5] -4.25% | [6] -12.7%

Nc1cc2c(cn1)[nH]c1ccccc12
inactive: [1] 2.9% | [2] -14.8% | [3] -13.8% | [4] -16.4% | [5] 5.6% | [6] -2.35%

COc1ccc(/C=N\N2CN(C(CC(N)=O)C(=O)O)C(O)(CCl)N=C2N)cc1OC (stereo not given)
inactive: [1] 9.1% | [2] -6.9% | [3] 3.1% | [4] -5.65% | [5] 6.8% | [6] -0.1%

COc1cc([N+](=O)[O-])c2ncccc2c1
inactive: [1] -15.9% | [2] -16% | [3] -7.6% | [4] 6.9% | [5] -3.1% | [6] 18.1%

CCOC(=O)C(CC(Nc1ccccc1)(c1ccccc1)c1ccccc1)c1ccccc1 (stereo not given)
inactive: [1] 21.9% | [2] -8.3% | [3] 4.65% | [4] -35.5% | [5] -3.45% | [6] -0.65%

CCN(CC)CCOC(=O)c1ccc(N=NC2Sc3nc4ccccc4n3C2=O)cc1 (stereo not given)
inactive: [1] 27.9% | [2] 20.2% | [3] 15.9% | [4] 14.4% | [5] 6.8% | [6] 27.8%

CCCCCCCCNC(=O)/C(=C\c1ccc(/C=C(/NC(=O)c2ccccc2)C(=O)NCCCCCCCC)cc1)NC(=O)c1ccccc1
inactive: [1] -14% | [2] -23.4% | [3] -20.4% | [4] 11.7% | [5] -17.9% | [6] -4%

N#CC1=C(c2ccccc2)NN(Cc2ccccc2)C(c2ccc(Cl)cc2)CC1=O (stereo not given)
inactive: [1] 31.9% | [2] 7.25% | [3] 8.25% | [4] -44.1% | [5] 2.6% | [6] 30.6%

O=C(NC(=S)c1ccco1)NS(=O)(=O)c1ccc(Cl)cc1
inactive: [1] 8.35% | [2] 7.05% | [3] 12.2% | [4] 16.2% | [5] 20.4% | [6] 29.4%

COc1cccc(NC(=S)NCc2cccnc2)c1
inactive: [1] -13.4% | [2] -24.9% | [3] 9.1% | [4] 9.25% | [5] -13.2% | [6] -5.3%

Clc1ccc(Cl)s1
inactive: [1] 34.5% | [2] 3.55% | [3] 20.3% | [4] 18.6% | [5] 14% | [6] 26.1%

NS(=O)(=O)c1ccc(NC(NC(=O)C(C(F)(F)F)C(F)(F)F)(C(F)(F)F)C(F)(F)F)cc1
inactive: [1] 16.6% | [2] 15.1% | [3] -6.2% | [4] -8.25% | [5] 5.15% | [6] -0.8%

O=S1c2ccccc2N=C(c2cccc3ccccc23)CC1c1cccc2ccccc12 (stereo not given)
inactive: [1] 56.4% | [2] 38.8% | [3] 52.5% | [4] 23.8% | [5] 58.1% | [6] 41%

NC(Cc1c[nH]c2ccc([N+](=O)[O-])cc12)C(=O)O (stereo not given)
inactive: [1] 15.9% | [2] -28.6% | [3] -24.8% | [4] 2.45% | [5] -48.6% | [6] -7.7%

CC(C)N(C(=O)C12C3C4C5C3C1(C(=O)N(C(C)C)C(C)C)C5C42)C(C)C (stereo not given)
inactive: [1] 16.5% | [2] 17.4% | [3] 12.2% | [4] 1% | [5] 19.9% | [6] 14.4%

O=C1c2ccccc2C(=O)c2c(Cl)cccc21
inactive: [1] 56.6% | [2] 4.7% | [3] -19.2% | [4] -39.5% | [5] -9.35% | [6] 7.35%

Cc1cccc(Cl)c1N=Nc1c(N)nc(N)[nH]c1=O
inactive: [1] 15.8% | [2] -20.8% | [3] -5.1% | [4] -4.8% | [5] -0.35% | [6] -0.5%

C=C1C(c2ccccc2)C(c2ccccc2)=C(C)C(c2ccccc2)=CN1C(=O)c1ccccc1 (stereo not given)
inactive: [1] -3.05% | [2] 8.7% | [3] -9.2% | [4] 23.2% | [5] -4.7% | [6] 15.2%

Cc1ccc([Si](C)(C)c2ccccc2)cc1
inactive: [1] -2.4% | [2] 13.6% | [3] -2.65% | [4] 7.7% | [5] 9.7% | [6] 4.9%

CC(=O)c1cc2c(cc1C(C)C)CC[C@H]1[C@](C)(C#N)CCC[C@]21C
inactive: [1] 1% | [2] -1.15% | [3] 1.25% | [4] -26.6% | [5] 15.9% | [6] 31.3%

CC1(C)OCC(C2OC3OC(C)(C)OC3C2OP(=O)(N2CC2)N2CC2)O1 (stereo not given)
inactive: [1] -16.1% | [2] -31.4% | [3] -38.9% | [4] -49.2% | [5] -70.8% | [6] -73.4%

CC1OC(c2cccc([N+](=O)[O-])c2)OCC1(C)C (stereo not given)
inactive: [1] -14.7% | [2] -19.4% | [3] -4.9% | [4] -32.6% | [5] 15.1% | [6] -16.6%

CCC1(c2ccccc2)SC(N)=NC1=O (stereo not given)
inactive: [1] 2.15% | [2] 2.75% | [3] -12.8% | [4] -8.45% | [5] 1.05% | [6] -0.6%

C1CCN(/N=N/c2nn[nH]n2)CC1
inactive: [1] -2.3% | [2] 6.55% | [3] -2.8% | [4] -23% | [5] 3.9% | [6] -0.7%

CC1=CC(=O)c2ccc(F)cc2C1=O
inactive: [1] -11.8% | [2] -3.85% | [3] 15% | [4] -2.9% | [5] -7.95% | [6] 13.8%

O=C1c2ccccc2C(=O)N1Cl
inactive: [1] 8.7% | [2] -4.75% | [3] -37.1% | [4] -0.05% | [5] 2.2% | [6] -5.75%

N#Cc1c(N)nc([Se]CC(=O)c2ccc(Cl)cc2)c(C#N)c1-c1ccco1
inactive: [1] -7.45% | [2] -3.45% | [3] 2.3% | [4] 9.4% | [5] 4.1% | [6] 10.9%

Cc1cc(S(=O)(=O)Nc2nnc3c(Cl)cc(C(F)(F)F)cn23)c(S)cc1Cl
inactive: [1] -30.2% | [2] -35.2% | [3] -33.4% | [4] -14.3% | [5] 13.9% | [6] -20%

CC(=O)NCC1(c2ccccc2)CCN(Cc2ccccc2)CC1
inactive: [1] -6.8% | [2] -17.3% | [3] -11.7% | [4] 5.7% | [5] -17% | [6] -14.2%
